Experimental data as given in PMC5540273 (PLoS ONE, 2017).

Experiments:
Settings in all cases: concentration: 1 μM, replicates: in singlicate; n = 1
CAMK4 = system: CAMK4
CAMKK1 = system: CAMKK1
CAMKK2 = system: CAMKK2
CASK = system: CASK
CDC2L1 = system: T1, CDC2L1
T1 construct: gene CDK11B

CDC2L2 = system: CDC2L2
CDC2L5 = system: T2, CDC2L5
T2 construct: gene CDK13

CDK11 = system: T3, CDK11
T3 construct: gene CDK19

CDK2 = system: CDK2
CDK3 = system: CDK3
CDK4-cyclinD1 = system: CDK4-cyclinD1
CDK4-cyclinD3 = system: CDK4-cyclinD3
CDK4 = system: CDK4
CDK5 = system: CDK5
CDK7 = system: CDK7
CDK8 = system: CDK8
CDK9 = system: CDK9
CDKL1 = system: CDKL1
CDKL2 = system: CDKL2
CDKL3 = system: CDKL3
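Further: KINOMEscan kinase panel screen.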

| Structure (SMILES) | %Inh (CAMK4) | %Inh (CAMKK1) | %Inh (CAMKK2) | %Inh (CASK) | %Inh (CDC2L1) | %Inh (CDC2L2) | %Inh (CDC2L5) | %Inh (CDK11) | %Inh (CDK2) | %Inh (CDK3) | %Inh (CDK4-cyclinD1) | %Inh (CDK4-cyclinD3) | %Inh (CDK4) | %Inh (CDK5) | %Inh (CDK7) | %Inh (CDK8) | %Inh (CDK9) | %Inh (CDKL1) | %Inh (CDKL2) | %Inh (CDKL3) |
| --- | --- | --- | --- | --- | --- | --- | --- | --- | --- | --- | --- | --- | --- | --- | --- | --- | --- | --- | --- | --- |
| Fc1ccc(-c2nc3n(c2-c2ccncc2)CCS3)cc1 [GI98581] | 0% | 8% | 0% | 20% | 0% | 0% | 0% | 7% | 6% | 24% | 0% | 0% | 31% | 6% | 0% | 19% | 0% | 2% | 4% | 0% |
| Cc1cnc(N)c(/C=C/c2cncc(C(=O)NCCc3ccc(Cl)cc3Cl)c2)c1.Cl [GSK190937] | 0% | 7% | 20% | 7% | 0% | 17% | 0% | 92.8% | 0% | 6% | 0% | 0% | 16% | 0% | 0% | 88% | 0% | 0% | 15% | 0% |
| COc1ccc(CSc2nnc(-c3ccc4ncsc4c3)o2)cc1C(F)(F)F | 0% | 0% | 0% | 10% | 0% | 0% | 35% | 37% | 1% | 0% | 0% | 0% | 0% | 2% | 0% | 15% | 0% | 0% | 0% | 0% |
| Cc1c(Cn2c3ccccc3n3c(=O)cc(N4CCOCC4)nc23)cccc1C(F)(F)F [GSK2306394] | 8% | 69% | 5% | 0% | 100% | 0% | 0% | 0% | 0% | 0% | 0% | 0% | 0% | 0% | 0% | 0% | 100% | 0% | 16% | 0% |
| O=c1cc(N2CCOCC2)nc2n(Cc3ccccc3F)ccn12 [GSK2297428] | 0% | 5% | 3% | 79% | 0% | 12% | 0% | 0% | 0% | 0% | 0% | 0% | 0% | 0% | 0% | 22% | 0% | 0% | 13% | 0% |
| CC(C)c1ccc(O)cc1Nc1ccnc2ccc(C(F)(F)F)cc12 [GW482059] | 14% | 0% | 0% | 0% | 0% | 5% | 0% | 0% | 0% | 0% | 85% | 0% | 0% | 0% | 0% | 25% | 0% | 0% | 5% | 0% |
| COc1ccc(CSc2nnc(-c3ccc4nccn4c3)o2)cc1C(F)(F)F | 0% | 0% | 0% | 15% | 4% | 5% | 50% | 40% | 0% | 4% | 7% | 13% | 0% | 10% | 13% | 21% | 0% | 21% | 7% | 18% |
| Nc1ncnc2occ(-c3ccc4c(c3)CCN4C(=O)Cc3cc(F)ccc3F)c12 [GSK2645446] | 0% | 0% | 13% | 0% | 0% | 12% | 0% | 81% | 0% | 0% | 0% | 0% | 18% | 0% | 0% | 79% | 0% | 17% | 0% | 0% |
| COc1ccc2cc(-c3nc(-c4ccccc4C(C)C)[nH]c3-c3ccncc3)ccc2c1 [SB-660566] | 7% | 8% | 0% | 7% | 0% | 2% | 0% | 33% | 0% | 13% | 0% | 19% | 9% | 0% | 0% | 0% | 0% | 0% | 9% | 0% |
| NS(=O)(=O)c1cccc(N/C=C2\C(=O)Nc3ccc(S(=O)(=O)Cc4c(Cl)cccc4Cl)cc32)c1 [GSK398099] | 0% | 72% | 60% | 27% | 0% | 9% | 0% | 0% | 0% | 24% | 0% | 18% | 0% | 0% | 0% | 0% | 0% | 100% | 37% | 0% |
| Cc1ccc(-c2nc(Nc3ccncc3)c3ccccc3n2)s1 [GSK189015] | 26% | 0% | 7% | 0% | 0% | 17% | 0% | 9% | 24% | 0% | 0% | 0% | 0% | 100% | 0% | 3% | 5% | 0% | 0% | 0% |
| Cn1cnc2c(N)ncnc21 [SKF-97623] | 7% | 0% | 0% | 7% | 0% | 0% | 0% | 0% | 44% | 0% | 19% | 0% | 25% | 0% | 0% | 46% | 0% | 91.1% | 48% | 0% |
| O=C(Nc1n[nH]c2nc(-c3ccco3)c(Br)cc12)C1CCN(Cc2ccccc2)C1.O=C(O)[C@H](O)[C@@H](O)C(=O)O (stereo not drawn) [SB-742034] | 0% | 20% | 25% | 40% | 20% | 36% | 44% | 0% | 13% | 0% | 0% | 0% | 14% | 8% | 81% | 0% | 0% | 51% | 69% | 0% |
| CS(=O)(=O)CCNCc1nc(-c2ccc3ncnc(Nc4ccc(OCc5ccccc5)c(Cl)c4)c3c2)cs1.Cl [GW582764] | 0% | 0% | 7% | 5% | 0% | 0% | 0% | 0% | 0% | 1% | 45% | 0% | 38% | 0% | 0% | 47% | 0% | 9% | 18% | 0% |
| Nc1cccc(-c2ccc3c(N)n[nH]c3c2)n1 [GSK2192730] | 0% | 27% | 22% | 14% | 0% | 22% | 0% | 3% | 0% | 7% | 0% | 0% | 0% | 0% | 92.8% | 0% | 16% | 0% | 13% | 0% |
